Assay results as given in the supplement of paper PMC11732987, “Enantioselective OTUD7B fragment discovery through chemoproteomics screening and high-throughput optimisation” (Communications Chemistry, 2025).

What was measured:
Assay in all cases: log2 ratio of Biotin-Ahx-Ub-VS probe labelling (fragment/DMSO); higher = less target engagement (more negative = stronger competition), active = hit call of the paper (q ≤ 0.05, log2 ratio ≤ -1)
Conditions in all cases: compound concentration: 200 uM; treatment time: 3 h
USP42 = biological target: T1, USP42 (UniProt Q9H9J4)
T1 sequence (whole entry): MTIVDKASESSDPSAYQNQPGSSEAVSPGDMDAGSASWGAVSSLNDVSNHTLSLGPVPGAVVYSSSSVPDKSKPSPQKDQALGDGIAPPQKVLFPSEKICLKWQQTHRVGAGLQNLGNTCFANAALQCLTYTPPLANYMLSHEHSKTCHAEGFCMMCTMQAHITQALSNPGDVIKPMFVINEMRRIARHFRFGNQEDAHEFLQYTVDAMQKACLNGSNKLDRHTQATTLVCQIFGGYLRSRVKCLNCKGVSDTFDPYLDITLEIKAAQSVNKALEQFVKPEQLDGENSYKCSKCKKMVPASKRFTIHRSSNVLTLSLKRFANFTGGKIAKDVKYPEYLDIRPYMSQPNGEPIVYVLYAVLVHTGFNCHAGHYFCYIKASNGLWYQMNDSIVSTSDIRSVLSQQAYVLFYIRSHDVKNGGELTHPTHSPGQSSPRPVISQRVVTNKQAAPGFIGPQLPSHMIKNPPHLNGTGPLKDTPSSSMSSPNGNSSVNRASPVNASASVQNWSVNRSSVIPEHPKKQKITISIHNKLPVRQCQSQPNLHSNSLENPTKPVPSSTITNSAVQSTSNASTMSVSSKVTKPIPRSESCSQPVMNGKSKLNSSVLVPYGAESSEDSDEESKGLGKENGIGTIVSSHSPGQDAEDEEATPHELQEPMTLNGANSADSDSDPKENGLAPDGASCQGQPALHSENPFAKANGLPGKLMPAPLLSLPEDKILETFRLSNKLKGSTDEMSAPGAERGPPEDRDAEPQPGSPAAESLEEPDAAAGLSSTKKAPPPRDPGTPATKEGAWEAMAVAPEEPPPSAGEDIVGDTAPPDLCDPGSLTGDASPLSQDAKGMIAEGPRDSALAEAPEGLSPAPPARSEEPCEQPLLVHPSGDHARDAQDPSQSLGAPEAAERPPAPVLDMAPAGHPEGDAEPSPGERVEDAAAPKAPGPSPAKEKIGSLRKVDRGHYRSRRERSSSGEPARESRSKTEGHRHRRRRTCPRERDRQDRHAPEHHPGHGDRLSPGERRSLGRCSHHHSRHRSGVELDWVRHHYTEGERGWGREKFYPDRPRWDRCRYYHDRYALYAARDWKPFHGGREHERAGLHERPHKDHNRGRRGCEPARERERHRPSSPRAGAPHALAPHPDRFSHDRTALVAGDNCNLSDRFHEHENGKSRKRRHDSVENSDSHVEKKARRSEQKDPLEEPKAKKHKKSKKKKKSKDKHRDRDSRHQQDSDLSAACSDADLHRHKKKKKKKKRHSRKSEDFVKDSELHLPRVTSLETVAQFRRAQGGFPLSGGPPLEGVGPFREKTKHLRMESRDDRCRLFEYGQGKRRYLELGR
Method in brief: (§1)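 The table lists average log2 ratios of fragment over vehicle, from an unpaired t-test on global-median-normalised Spectronaut label-free quantities. Proteins with ≥2 unique peptides were used. Samples were HEK293T lysate (495 µg) treated in triplicate with fragment at 200 µM or vehicle for 3 h, then with Biotin-Ahx-Ub-VS (0.5 µM final) for 1 h, with labelled DUBs NeutrAvidin-enriched and run by diaPASEF LC-MS/MS.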

USP46 = USP46 (UniProt P62068)
Method in brief: as §1

USP47 = biological target: T2, USP47 (UniProt Q96K76)
T2 sequence (whole entry): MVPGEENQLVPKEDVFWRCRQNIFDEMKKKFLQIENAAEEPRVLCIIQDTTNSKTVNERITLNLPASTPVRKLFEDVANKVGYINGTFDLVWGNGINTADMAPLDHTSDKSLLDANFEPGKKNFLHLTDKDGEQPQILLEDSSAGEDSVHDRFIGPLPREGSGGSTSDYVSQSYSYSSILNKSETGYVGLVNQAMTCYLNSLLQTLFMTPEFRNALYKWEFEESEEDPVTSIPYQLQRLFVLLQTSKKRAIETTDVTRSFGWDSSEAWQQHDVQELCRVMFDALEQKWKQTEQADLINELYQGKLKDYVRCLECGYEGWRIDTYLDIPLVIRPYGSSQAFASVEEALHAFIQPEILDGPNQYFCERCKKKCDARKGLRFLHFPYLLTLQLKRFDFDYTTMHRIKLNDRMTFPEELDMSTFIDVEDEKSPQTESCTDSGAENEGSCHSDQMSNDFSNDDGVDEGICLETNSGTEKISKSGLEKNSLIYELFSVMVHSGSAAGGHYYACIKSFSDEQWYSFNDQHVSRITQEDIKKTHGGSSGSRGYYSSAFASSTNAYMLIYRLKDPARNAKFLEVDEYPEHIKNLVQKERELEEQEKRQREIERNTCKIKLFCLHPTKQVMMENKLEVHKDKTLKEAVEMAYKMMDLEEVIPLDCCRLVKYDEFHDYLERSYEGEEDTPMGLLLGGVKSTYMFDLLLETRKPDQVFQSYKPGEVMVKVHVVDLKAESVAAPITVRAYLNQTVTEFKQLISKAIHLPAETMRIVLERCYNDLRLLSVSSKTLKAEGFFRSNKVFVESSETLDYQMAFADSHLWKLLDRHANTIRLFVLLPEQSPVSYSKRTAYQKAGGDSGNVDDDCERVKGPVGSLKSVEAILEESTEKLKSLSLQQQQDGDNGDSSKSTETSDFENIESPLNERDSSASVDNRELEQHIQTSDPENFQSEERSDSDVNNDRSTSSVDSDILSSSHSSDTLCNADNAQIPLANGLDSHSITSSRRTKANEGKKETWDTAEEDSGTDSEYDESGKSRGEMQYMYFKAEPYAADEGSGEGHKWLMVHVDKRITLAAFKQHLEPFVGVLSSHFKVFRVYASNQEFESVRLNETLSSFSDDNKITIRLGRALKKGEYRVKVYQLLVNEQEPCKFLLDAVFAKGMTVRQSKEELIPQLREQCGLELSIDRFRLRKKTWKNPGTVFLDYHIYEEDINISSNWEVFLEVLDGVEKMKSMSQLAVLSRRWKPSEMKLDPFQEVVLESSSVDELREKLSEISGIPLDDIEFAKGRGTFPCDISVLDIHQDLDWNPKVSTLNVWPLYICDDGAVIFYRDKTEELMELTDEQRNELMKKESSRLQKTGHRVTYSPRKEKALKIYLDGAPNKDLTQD
Method in brief: as §1

USP48 = biological target: T3, USP48 (UniProt Q86UV5)
T3 sequence (whole entry): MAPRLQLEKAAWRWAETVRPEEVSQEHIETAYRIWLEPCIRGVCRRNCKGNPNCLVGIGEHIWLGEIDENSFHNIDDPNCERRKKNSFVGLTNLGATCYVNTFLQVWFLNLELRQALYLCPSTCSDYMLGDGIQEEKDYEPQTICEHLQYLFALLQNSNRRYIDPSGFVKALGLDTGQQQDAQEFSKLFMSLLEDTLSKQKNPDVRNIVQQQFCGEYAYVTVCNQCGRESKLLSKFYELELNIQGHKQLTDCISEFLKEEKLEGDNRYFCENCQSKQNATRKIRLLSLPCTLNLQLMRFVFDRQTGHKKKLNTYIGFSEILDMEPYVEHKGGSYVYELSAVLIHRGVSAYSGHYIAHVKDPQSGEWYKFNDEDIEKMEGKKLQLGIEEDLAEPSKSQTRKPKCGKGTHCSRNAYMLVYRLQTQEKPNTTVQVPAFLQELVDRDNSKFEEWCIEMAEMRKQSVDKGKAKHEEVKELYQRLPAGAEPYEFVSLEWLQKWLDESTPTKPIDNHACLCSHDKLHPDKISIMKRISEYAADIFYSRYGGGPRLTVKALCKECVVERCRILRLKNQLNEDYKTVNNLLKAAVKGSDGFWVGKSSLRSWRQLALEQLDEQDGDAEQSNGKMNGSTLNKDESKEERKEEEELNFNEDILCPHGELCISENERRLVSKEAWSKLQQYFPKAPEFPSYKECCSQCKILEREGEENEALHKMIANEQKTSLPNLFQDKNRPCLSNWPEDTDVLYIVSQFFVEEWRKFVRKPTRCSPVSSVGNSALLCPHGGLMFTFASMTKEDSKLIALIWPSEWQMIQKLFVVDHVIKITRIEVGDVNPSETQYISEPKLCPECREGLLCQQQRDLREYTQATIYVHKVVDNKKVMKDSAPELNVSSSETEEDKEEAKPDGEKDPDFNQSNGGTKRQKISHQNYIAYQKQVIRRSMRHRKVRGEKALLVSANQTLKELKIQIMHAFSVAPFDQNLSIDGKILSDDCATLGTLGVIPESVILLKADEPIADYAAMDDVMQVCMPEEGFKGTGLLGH
Method in brief: as §1

USP5 = biological target: T4, USP5 (UniProt P45974)
T4 sequence (whole entry): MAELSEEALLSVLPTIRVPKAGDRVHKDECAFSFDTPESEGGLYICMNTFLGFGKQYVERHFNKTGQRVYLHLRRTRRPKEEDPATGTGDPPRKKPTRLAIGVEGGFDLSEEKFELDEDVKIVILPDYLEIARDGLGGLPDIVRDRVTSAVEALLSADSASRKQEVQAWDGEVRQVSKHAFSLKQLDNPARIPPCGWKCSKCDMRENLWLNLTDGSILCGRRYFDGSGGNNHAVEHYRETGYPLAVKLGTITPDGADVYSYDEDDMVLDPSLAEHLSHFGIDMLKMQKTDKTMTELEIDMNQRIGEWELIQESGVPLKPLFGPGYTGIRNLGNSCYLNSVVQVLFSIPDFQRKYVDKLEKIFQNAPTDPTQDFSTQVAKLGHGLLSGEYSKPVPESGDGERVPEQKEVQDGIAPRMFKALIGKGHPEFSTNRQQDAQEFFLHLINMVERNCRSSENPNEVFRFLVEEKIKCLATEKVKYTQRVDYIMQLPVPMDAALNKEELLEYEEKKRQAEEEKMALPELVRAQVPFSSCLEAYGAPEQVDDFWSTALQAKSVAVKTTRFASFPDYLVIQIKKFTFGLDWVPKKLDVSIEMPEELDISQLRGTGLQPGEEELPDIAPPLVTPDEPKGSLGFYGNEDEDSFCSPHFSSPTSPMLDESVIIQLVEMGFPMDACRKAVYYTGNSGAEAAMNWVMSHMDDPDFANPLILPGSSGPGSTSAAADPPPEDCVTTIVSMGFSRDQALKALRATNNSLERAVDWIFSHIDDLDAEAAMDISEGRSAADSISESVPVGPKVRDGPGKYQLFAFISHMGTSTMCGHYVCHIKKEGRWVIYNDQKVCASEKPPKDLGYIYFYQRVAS
Method in brief: as §1

USP54 = USP54 (UniProt Q70EL1)
Method in brief: as §1

USP7 = USP7 (UniProt Q93009)
Method in brief: as §1

USP8 = biological target: T5, USP8 (UniProt P40818)
T5 sequence (whole entry): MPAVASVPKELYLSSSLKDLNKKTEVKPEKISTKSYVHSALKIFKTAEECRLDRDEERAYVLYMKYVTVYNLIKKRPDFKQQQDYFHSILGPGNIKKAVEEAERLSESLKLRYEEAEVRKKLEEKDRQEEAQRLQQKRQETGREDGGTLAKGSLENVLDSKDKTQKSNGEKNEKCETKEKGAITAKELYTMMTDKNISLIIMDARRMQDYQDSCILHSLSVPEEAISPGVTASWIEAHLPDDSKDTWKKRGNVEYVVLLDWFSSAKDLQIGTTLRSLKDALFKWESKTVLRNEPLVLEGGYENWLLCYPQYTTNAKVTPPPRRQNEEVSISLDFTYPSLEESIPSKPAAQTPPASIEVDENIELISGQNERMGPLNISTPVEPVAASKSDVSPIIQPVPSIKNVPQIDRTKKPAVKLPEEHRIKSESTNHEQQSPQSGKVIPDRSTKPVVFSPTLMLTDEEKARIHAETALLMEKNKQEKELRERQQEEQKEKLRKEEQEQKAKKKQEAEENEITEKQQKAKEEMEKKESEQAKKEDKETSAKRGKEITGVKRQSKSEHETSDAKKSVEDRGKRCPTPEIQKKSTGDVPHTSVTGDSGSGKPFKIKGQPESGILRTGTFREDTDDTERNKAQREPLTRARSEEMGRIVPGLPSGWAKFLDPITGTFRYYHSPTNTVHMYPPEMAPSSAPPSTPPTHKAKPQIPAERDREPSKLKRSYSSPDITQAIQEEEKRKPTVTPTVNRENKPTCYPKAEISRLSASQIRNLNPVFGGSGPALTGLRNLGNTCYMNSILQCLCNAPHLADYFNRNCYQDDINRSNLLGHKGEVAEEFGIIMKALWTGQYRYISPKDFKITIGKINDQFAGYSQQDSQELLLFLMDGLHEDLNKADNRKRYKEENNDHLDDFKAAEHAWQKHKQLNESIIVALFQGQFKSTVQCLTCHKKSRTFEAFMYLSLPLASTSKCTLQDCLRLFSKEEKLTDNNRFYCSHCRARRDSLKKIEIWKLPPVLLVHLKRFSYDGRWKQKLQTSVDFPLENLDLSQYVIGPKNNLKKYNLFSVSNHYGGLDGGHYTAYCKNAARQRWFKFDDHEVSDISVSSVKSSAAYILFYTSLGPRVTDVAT
Method in brief: as §1

USP9X = USP9X (UniProt Q93008)
Method in brief: as §1

UniProt O00487 = biological target: UniProt O00487
Method in brief: as §1

Measured: log2 ratio of Biotin-Ahx-Ub-VS probe labelling

Sequence of UniProt O00487 (O00487 whole entry): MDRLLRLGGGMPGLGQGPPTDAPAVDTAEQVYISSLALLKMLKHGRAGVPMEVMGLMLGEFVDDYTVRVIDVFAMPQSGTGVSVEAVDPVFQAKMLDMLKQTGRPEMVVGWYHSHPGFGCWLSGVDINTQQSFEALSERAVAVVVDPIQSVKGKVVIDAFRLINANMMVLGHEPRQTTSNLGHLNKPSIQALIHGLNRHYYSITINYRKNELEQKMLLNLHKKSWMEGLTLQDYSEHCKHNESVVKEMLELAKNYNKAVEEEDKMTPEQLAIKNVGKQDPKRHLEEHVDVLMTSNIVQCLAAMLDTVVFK
Sequence of USP46 (P62068 whole entry): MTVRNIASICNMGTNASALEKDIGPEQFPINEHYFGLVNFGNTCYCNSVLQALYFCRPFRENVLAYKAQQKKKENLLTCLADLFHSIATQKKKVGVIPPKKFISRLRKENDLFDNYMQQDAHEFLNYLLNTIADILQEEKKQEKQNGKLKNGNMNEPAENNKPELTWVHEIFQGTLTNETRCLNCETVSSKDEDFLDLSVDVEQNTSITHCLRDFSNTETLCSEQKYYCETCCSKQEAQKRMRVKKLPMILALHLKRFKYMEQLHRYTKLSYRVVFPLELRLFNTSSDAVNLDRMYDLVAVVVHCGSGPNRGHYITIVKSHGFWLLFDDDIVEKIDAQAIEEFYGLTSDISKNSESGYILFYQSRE
Sequence of USP54 (Q70EL1 whole entry): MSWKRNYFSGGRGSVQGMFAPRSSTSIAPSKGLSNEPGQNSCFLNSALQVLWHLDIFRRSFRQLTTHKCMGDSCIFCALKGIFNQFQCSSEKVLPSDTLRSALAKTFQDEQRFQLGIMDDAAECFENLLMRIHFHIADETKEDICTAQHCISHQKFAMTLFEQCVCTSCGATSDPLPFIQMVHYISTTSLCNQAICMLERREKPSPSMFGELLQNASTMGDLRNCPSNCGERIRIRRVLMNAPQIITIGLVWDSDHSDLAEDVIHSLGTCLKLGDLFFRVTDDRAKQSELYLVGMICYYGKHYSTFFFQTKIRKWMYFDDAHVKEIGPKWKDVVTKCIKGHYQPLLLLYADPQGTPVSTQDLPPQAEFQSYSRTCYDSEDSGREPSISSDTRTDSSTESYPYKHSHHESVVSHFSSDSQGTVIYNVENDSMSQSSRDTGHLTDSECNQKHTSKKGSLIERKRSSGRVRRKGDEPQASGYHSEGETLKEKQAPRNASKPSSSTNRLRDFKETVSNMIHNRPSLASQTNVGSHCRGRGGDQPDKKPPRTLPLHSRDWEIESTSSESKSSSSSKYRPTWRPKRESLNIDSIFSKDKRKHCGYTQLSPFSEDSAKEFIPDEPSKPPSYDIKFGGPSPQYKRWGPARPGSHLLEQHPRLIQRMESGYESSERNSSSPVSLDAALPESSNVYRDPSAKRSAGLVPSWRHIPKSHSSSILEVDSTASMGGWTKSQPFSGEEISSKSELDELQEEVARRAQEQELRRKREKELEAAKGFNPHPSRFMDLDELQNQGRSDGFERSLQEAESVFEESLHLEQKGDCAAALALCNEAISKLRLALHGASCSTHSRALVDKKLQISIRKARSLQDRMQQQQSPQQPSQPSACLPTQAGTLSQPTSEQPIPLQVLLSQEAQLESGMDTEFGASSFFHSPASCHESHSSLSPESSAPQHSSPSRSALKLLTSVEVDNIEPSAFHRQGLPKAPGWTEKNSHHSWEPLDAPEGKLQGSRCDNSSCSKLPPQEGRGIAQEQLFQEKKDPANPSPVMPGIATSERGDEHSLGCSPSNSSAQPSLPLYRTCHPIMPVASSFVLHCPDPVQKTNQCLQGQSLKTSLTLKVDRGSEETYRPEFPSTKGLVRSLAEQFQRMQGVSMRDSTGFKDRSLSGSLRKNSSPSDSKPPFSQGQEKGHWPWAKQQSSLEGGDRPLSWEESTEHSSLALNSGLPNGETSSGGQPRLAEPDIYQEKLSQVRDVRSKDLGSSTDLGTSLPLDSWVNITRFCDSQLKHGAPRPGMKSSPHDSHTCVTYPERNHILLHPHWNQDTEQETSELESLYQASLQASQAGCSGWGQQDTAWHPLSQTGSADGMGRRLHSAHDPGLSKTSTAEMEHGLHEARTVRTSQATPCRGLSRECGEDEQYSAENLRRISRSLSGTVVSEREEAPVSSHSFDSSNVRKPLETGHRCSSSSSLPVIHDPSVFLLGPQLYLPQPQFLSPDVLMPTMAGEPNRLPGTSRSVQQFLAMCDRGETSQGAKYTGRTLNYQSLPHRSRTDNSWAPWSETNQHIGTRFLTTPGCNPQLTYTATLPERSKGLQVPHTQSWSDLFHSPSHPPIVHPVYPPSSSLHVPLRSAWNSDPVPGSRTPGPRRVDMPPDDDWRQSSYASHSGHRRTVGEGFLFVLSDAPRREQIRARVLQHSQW
Sequence of USP7 (Q93009 whole entry, looked up): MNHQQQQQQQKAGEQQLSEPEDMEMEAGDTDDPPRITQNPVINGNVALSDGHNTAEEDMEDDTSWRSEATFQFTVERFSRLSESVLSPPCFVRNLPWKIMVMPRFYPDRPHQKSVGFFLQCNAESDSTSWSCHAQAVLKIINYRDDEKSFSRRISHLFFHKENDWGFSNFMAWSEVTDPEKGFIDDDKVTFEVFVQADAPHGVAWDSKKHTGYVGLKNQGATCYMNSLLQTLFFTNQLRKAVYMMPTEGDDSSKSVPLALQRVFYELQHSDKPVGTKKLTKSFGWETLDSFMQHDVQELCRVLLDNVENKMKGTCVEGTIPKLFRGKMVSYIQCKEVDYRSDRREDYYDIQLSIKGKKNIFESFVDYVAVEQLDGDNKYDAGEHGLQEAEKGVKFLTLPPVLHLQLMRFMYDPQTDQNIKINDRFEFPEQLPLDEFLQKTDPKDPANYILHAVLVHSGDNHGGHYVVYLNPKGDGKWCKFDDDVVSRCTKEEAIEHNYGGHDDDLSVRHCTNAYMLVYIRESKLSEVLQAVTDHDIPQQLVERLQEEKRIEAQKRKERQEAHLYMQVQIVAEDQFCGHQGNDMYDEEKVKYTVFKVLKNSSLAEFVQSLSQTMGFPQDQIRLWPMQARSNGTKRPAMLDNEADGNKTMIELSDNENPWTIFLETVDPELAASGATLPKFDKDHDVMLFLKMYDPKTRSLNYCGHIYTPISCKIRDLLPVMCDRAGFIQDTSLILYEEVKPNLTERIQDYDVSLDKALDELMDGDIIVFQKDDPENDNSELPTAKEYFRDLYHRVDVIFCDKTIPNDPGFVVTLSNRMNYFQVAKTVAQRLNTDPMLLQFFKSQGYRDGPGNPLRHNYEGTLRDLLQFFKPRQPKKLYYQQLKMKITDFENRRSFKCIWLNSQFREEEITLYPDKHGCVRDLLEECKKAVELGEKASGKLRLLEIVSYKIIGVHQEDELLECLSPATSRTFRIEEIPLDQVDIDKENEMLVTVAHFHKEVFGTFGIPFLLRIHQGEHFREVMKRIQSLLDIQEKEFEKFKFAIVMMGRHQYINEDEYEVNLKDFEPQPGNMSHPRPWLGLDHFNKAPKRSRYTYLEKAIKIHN

O=C(CCl)N1CCc2[nH]c3ccccc3c2C1
inactive: USP42 0.132 | USP46 -0.655 | USP47 -0.863 | USP48 -0.532 | USP5 -0.461 | USP54 -0.00488 | USP7 -0.511 | USP8 -0.774 | USP9X -0.846 | UniProt O00487 -0.243
